# Test results as given in the supplement of paper PMC8728848.
# About 410 targets per protein were measured; listed, in parts, are those with the strongest signals and a random draw of the rest.
# Legend:
# Assay in all cases: glycan array binding signal (z-score within array); higher = stronger binding
# Settings in all cases: glycan notation: IUPAC condensed, linker removed
# [1] = target: Gal(b1-4)GlcNAc(b1-3)Gal(b1-4)GlcNAc(b1-3)Gal(b1-4)GlcNAc(b1-2)Man(a1-3)[Gal(b1-4)GlcNAc(b1-3)Gal(b1-4)GlcNAc(b1-3)Gal(b1-4)GlcNAc(b1-2)Man(a1-6)]Man(b1-4)GlcNAc(b1-4)GlcNAc
# Summary of the method: (§1)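 From the Consortium for Functional Glycomics database, 3228 arrays were curated, keeping only those whose protein sequence was available. Binding is given as a within-array Z-score averaged across arrays sharing a protein sequence and across linkers. Negative Z-scores can be read as non-binding.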
# [2] = target: Gal(b1-4)GlcNAc(b1-3)Gal(b1-4)GlcNAc(b1-3)Gal(b1-4)GlcNAc(b1-3)Gal(b1-4)GlcNAc(b1-2)Man(a1-3)[Gal(b1-4)GlcNAc(b1-3)Gal(b1-4)GlcNAc(b1-3)Gal(b1-4)GlcNAc(b1-3)Gal(b1-4)GlcNAc(b1-2)Man(a1-6)]Man(b1-4)GlcNAc(b1-4)[Fuc(a1-6)]GlcNAc
# Summary of the method: as §1
# [3] = target: Gal(b1-4)GlcNAc(b1-3)Gal(b1-4)GlcNAc(b1-3)Gal(b1-4)GlcNAc(b1-3)Gal(b1-4)GlcNAc(b1-2)[Gal(b1-4)GlcNAc(b1-3)Gal(b1-4)GlcNAc(b1-3)Gal(b1-4)GlcNAc(b1-3)Gal(b1-4)GlcNAc(b1-6)]Man(a1-6)[Gal(b1-4)GlcNAc(b1-3)Gal(b1-4)GlcNAc(b1-3)Gal(b1-4)GlcNAc(b1-3)Gal(b1-4)GlcNAc(b1-2)Man(a1-3)]Man(b1-4)GlcNAc(b1-4)[Fuc(a1-6)]GlcNAc
# Summary of the method: as §1
# [4] = target: Gal(b1-4)GlcNAc(b1-3)Gal(b1-4)GlcNAc(b1-3)Gal(b1-4)GlcNAc(b1-3)Gal(b1-4)GlcNAc(b1-3)Gal(b1-4)GlcNAc(b1-2)Man(a1-3)[Gal(b1-4)GlcNAc(b1-3)Gal(b1-4)GlcNAc(b1-3)Gal(b1-4)GlcNAc(b1-3)Gal(b1-4)GlcNAc(b1-3)Gal(b1-4)GlcNAc(b1-2)Man(a1-6)]Man(b1-4)GlcNAc(b1-4)GlcNAc
# Summary of the method: as §1
# [5] = target: Gal(b1-4)GlcNAc(b1-3)Gal(b1-4)GlcNAc(b1-3)Gal(b1-4)GlcNAc(b1-3)Gal(b1-4)GlcNAc(b1-3)Gal(b1-4)GlcNAc(b1-2)Man(a1-3)[Gal(b1-4)GlcNAc(b1-3)Gal(b1-4)GlcNAc(b1-3)Gal(b1-4)GlcNAc(b1-3)Gal(b1-4)GlcNAc(b1-3)Gal(b1-4)GlcNAc(b1-2)Man(a1-6)]Man(b1-4)GlcNAc(b1-4)[Fuc(a1-6)]GlcNAc
# Summary of the method: as §1
# [6] = target: Gal6S(b1-3)GlcNAc6S
# Summary of the method: as §1
# [7] = target: GalNAc(b1-4)GlcNAc
# Summary of the method: as §1
# [8] = target: GalNAc3S(b1-4)GlcNAc
# Summary of the method: as §1
# [9] = target: GlcNAc(a1-3)Gal(b1-4)GlcNAc
# Summary of the method: as §1
# [10] = target: GlcNAc(b1-3)Gal(b1-4)GlcNAc(b1-3)Gal(b1-4)GlcNAc(b1-3)Gal(b1-4)GlcNAc(b1-3)Gal(b1-4)GlcNAc(b1-2)Man(a1-3)[GlcNAc(b1-3)Gal(b1-4)GlcNAc(b1-3)Gal(b1-4)GlcNAc(b1-3)Gal(b1-4)GlcNAc(b1-3)Gal(b1-4)GlcNAc(b1-2)Man(a1-6)]Man(b1-4)GlcNAc(b1-4)[Fuc(a1-6)]GlcNAc
# Summary of the method: as §1
# [11] = target: GlcNAc(b1-3)GalNAc
# Summary of the method: as §1
# [12] = target: Man(a1-2)Man(a1-3)Man
# Summary of the method: as §1
# [13] = target: Neu5Ac(a2-3)Gal
# Summary of the method: as §1
# [14] = target: Neu5Ac(a2-3)Gal(b1-3)GalNAc
# Summary of the method: as §1
# [15] = target: Neu5Ac(a2-3)Gal(b1-3)GlcNAc(b1-3)Gal(b1-4)GlcNAc
# Summary of the method: as §1
# [16] = target: Neu5Ac(a2-3)Gal(b1-3)[Neu5Ac(a2-6)]GlcNAc(b1-3)[Fuc(a1-3)[Gal(b1-4)]GlcNAc(b1-6)]Gal(b1-4)Glc
# Summary of the method: as §1
# [17] = target: Neu5Ac(a2-3)Gal(b1-4)GlcNAc(b1-3)Gal(b1-4)GlcNAc(b1-3)Gal(b1-4)GlcNAc(b1-2)Man(a1-3)[Neu5Ac(a2-3)Gal(b1-4)GlcNAc(b1-3)Gal(b1-4)GlcNAc(b1-3)Gal(b1-4)GlcNAc(b1-2)Man(a1-6)]GalNAc
# Summary of the method: as §1
# [18] = target: Neu5Ac(a2-3)Gal(b1-4)[Fuc(a1-3)]GlcNAc(b1-3)GalNAc
# Summary of the method: as §1
# [19] = target: Neu5Ac(a2-3)Gal6S(b1-4)[Fuc(a1-3)]GlcNAc
# Summary of the method: as §1
# [20] = target: Neu5Ac(a2-6)Gal(b1-3)GlcNAc(b1-3)[Gal(b1-4)GlcNAc(b1-6)]Gal(b1-4)Glc
# Summary of the method: as §1
# [21] = target: Neu5Ac(a2-6)Gal(b1-4)GlcNAc(b1-2)Man(a1-6)[GlcNAc(b1-2)Man(a1-3)]Man(b1-4)GlcNAc(b1-4)GlcNAc
# Summary of the method: as §1
# [22] = target: Neu5Ac(a2-6)Gal(b1-4)GlcNAc(b1-3)Gal(b1-4)[Fuc(a1-3)]GlcNAc(b1-3)Gal(b1-4)[Fuc(a1-3)]GlcNAc
# Summary of the method: as §1
# [23] = target: Neu5Ac(a2-8)Neu5Ac
# Summary of the method: as §1
# [24] = target: Neu5Gc(a2-3)Gal(b1-3)[Fuc(a1-4)]GlcNAc
# Summary of the method: as §1
# [25] = target: Neu5Gc(a2-3)Gal(b1-4)GlcNAc(b1-3)Gal(b1-4)GlcNAc(b1-2)Man(a1-3)[Neu5Gc(a2-3)Gal(b1-4)GlcNAc(b1-3)Gal(b1-4)GlcNAc(b1-2)Man(a1-6)]Man(b1-4)GlcNAc(b1-4)GlcNAc
# Summary of the method: as §1
binder,measurement,setting,value
GS7807H-bfa-490-18-490 (Bacteroides fragilis) (protein) GNLEEMNIDPDNATQTHPKLLLTQICMNAFKRGTDGMYATKKVIQADGESADQYYKWTRGSFGYYDNLRNVQKMGEEAERVNAPVYTALTKFFRAYYFYELTLRFGDIPYSQALKGEKEEIYTPEYDAQEDVFAGILQELREADEILANDASVIDGDIIYNGNSTQWRKLINSFRLKVLMTLSNHTTVGNINIASEFKNIATNSPLMNSLADNGQLVYLDQQGNRYPQFNAQWSGYYMDDTFIQRMRERRDPRLFIFSAQTNKGKTEGKPIDDFSSYEGGDPAAPYSDAIIKVSEGTISPINDRFRTDPIVEPTMLMGYAELQQILAEAVVRGWISGNAQTYYEKGIRASFSFYETHAKDYAGYLNENAVAQYLKEPLVDFTQASGTEEQIERIIMQKYLVTFYQGNWDSFYEQLRTGYPDFRRPAGTEIPKRWMYPQGEYDNNGTNVETAITRQFGAGNDKINQATWWQKKS,glycan array binding signal (z-score),[1],2.19
same,glycan array binding signal (z-score),[2],2.51
same,glycan array binding signal (z-score),[3],2.08
same,glycan array binding signal (z-score),[4],1.71
same,glycan array binding signal (z-score),[5],2.17
same,glycan array binding signal (z-score),[6],1.52
same,glycan array binding signal (z-score),[7],0.462
same,glycan array binding signal (z-score),[8],-0.743
same,glycan array binding signal (z-score),[9],-0.677
same,glycan array binding signal (z-score),[10],4.28
same,glycan array binding signal (z-score),[11],-0.454
same,glycan array binding signal (z-score),[12],0.369
same,glycan array binding signal (z-score),[13],-0.022
same,glycan array binding signal (z-score),[14],-0.368
same,glycan array binding signal (z-score),[15],-0.526
same,glycan array binding signal (z-score),[16],-0.176
same,glycan array binding signal (z-score),[17],9.02
same,glycan array binding signal (z-score),[18],5.66
same,glycan array binding signal (z-score),[19],-0.29
same,glycan array binding signal (z-score),[20],0.078
same,glycan array binding signal (z-score),[21],-0.141
same,glycan array binding signal (z-score),[22],-0.32
same,glycan array binding signal (z-score),[23],-0.459
same,glycan array binding signal (z-score),[24],-0.469
same,glycan array binding signal (z-score),[25],-0.11
